Bioassay records from PubChem.
BRCA1 expr act = increases BRCA1 expression; MCF7-BRCA1-FFLuc reporter, luminescence, 48 h; response scale: scaled: vehicle 0%, 10 µM genistein 100%; Potency, µM (doses to about 46.1 µM), inactives show top-dose activation, usual class: activators; 1.1% of 380,000 active; AID 624202; further: nearly all actives have a fitted effect of over 80% in size
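Compounds are tested at multiple concentrations on MCF7 BRCA1-luciferase reporter cells seeded at 2000 per well; after 48 h, a single luminescence end-point is taken and curves fitted to the normalized data.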
GLP-1R inv ag = acts as inverse agonist at human GLP-1 receptor. P43220. HEK293 GLP-1R CRE-luciferase, luminescence, 24 h; GLP-1R form is constitutively active. Potency, µM (series often up to 38.3 µM), for inactives: top-dose activity change, negative = inhibition, usual class: inhibitors. 1.6% of 410,000 active. AID 624417; further: on the % scale 0 is the no-effect control and ±100 the full control effect; nearly all actives have a fitted effect of over 55% in size
Target sequence (P43220 whole entry, looked up): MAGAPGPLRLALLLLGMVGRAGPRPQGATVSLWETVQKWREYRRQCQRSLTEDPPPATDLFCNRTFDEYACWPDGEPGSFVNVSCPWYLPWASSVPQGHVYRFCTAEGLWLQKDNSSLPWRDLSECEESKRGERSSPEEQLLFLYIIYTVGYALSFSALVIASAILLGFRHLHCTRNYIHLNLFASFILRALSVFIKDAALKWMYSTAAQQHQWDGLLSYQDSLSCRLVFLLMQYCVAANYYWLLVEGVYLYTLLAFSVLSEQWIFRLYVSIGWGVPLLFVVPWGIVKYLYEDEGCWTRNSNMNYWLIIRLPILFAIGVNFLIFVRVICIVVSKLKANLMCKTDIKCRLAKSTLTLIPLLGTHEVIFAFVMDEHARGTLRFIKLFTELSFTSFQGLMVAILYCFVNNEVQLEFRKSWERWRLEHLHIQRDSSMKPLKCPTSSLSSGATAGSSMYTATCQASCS
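Using stably transfected HEK293 (constitutively active GLP-1R, cAMP-luciferase reporter), compounds were incubated 24 hr and luciferase measured by luminescence.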
HEK293 tox = cytotoxicity in counter-screen for GLP-1R inverse agonists. HEK293 cAMP-luciferase reporter cells, luminescence, 24 h. Potency, µM (series often up to 38.3 µM), for inactives: at the top dose activity change, negative = inhibition, usual class: inhibitors. 0.13% of 410,000 active. AID 624418;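 further: loss of luciferase light is scored as toxicity; on the % scale 0 is the no-effect control and ±100 the full control effect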
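Quantitative HTS format, 1536 wells, 200 cells/uL seeded. Compounds: 23 nL, 24 h, 37 °C. Detection: luciferase reagent, luminescence at 12 min RT; decreased signal taken as cytotoxic.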
GLP-1R agonist = agonists of human GLP-1 receptor; Potency, µM (highest dose often 45.6 µM), for inactives: at the highest dose activation, most hits filed as activators; P43220; HEK293 GLP-1R CRE-luciferase, luminescence, 4-6 h; cells express a hypersensitive GLP-1R form; AID 624172; 0.007% of 380,000 active; further: % of control where 0% means no effect
Numbers without * were called inactive; ? = inconclusive; . = not tested or not shown; [ ] = dose if it differs, or a comment. This is a sample that favours compounds with a hit; in the whole collection about 2.6% have one here. The call rests on the fitted dose curve; in most records, active means well fitted curve in the direction sought with a large enough effect; inconclusive means small, poorly fitted or top-dose-only effect, or another doubt; inactive means no such curve, though single readings can be large; an effect the other way counts as inactive or inconclusive. Potency means the concentration at half of the fitted maximal effect.

SMILES | BRCA1 expr act | GLP-1R inv ag | HEK293 tox | GLP-1R agonist
CC[C@H]1OC(=O)[C@H](C)[C@@H](O[C@H]2C[C@@](C)(OC)[C@@H](O)[C@H](C)O2)C(C)[C@@H](O[C@@H]2O[C@H](C)C[C@H](N(C)C)[C@@H]2O)[C@](C)(OC)C[C@@H](C)C(=O)[C@H](C)[C@@H](O)[C@]1(C)O (some centres undefined) | . | . | . | 8.4%
Cc1ccc(F)c([C@H]2[C@H]3C=CC[C@@H](C)[C@@H]3C(=O)N2Cc2ccccc2)c1 | -3.7% | 10µM* | 6.1% | -2.8%
COc1ccc(N2CCN(C(=O)CN(c3ccccc3)S(=O)(=O)c3ccc(OC)cc3)CC2)cc1 | -0.9%[1.84 µM] | 0.0% | 1.1% | -10.8%
CC(CN(C)C)CN1c2ccccc2S(=O)(=O)c2ccccc21 (centres undefined) | . | . | . | 3.8%
O=C1CC(c2nc3ccccc3n2CCCCOc2ccccc2)CN1c1ccccc1Cl (centres undefined) | . | 10µM* | -17.5% | .
Cc1ccc2c(CN3CCN(C(=O)c4ccc(F)cc4)CC3)cc(=O)oc2c1 | . | 3.2% | 1.2% | .
Cc1ccc(OCCc2csc(N)n2)cc1 | 90.8% | -8.2% | -1.9% | 19.0%
Fc1ccc2nc(N3CCOCC3)sc2c1 | 11.2µM* | 26.1% | -5.6% | 11.9%
C=CCNC(=O)c1onc(CSc2ccc(Cl)cc2)c1C(=O)O | 18.8% | 2.24µM* | -4.3% | -1.3%
CCOC(=O)c1cc(-c2ccc(C)cc2)nn1Cc1ccccc1 | 10µM* | ? | 3.8% | 4.3%
COC(=O)C1=C(N)Oc2cc(N(C)C)ccc2C1c1ccccc1OC (centres undefined) | -41.7% | 6.31µM* | 7.5% | -2.8%
Cc1ccc2sc(N(CCCN(C)C)C(=O)c3ccc(S(=O)(=O)N4CCOCC4)cc3)nc2c1C | -18.1% | 10µM* | -15.4% | -5.9%
O=C(C[n+]1ccncc1)c1cccc2ccccc12 | -2.9% | . | . | .
CCN(/C=N/c1sc2c(c1C#N)CCCCC2)CC | 6.31µM* | ? | -17.6% | 28.0%
Clc1cccc2sc(N3CCCC3)nc12 | ? | 21.5% | 5.2% | 6.0%
CCCCCOC(=O)C1=C(C)Nc2nnnn2C1c1ccccc1Cl (centres undefined) | -1.7% | 10µM* | -29.3% | 8.5%
COc1ccc(/C=C2\CN(Cc3ccccc3)C/C(=C\c3ccc(OC)c(O)c3)C2=O)cc1O | -93.8% | 8.91µM* | ? | -9.4%
C/C(Cc1ccccc1)=N\NC(=O)c1cccnc1 | -0.3% | -9.0% | -7.4% | 0.9%
Cc1cc(/C=N/NC(N)=S)c(C)n1-c1ccc(Cl)c(Cl)c1 | -61.3% | ? | 3.16µM* | 7.9%
Cc1ccc(OCC(=O)Nc2ccc(-c3nc4ccc(C)cc4o3)cc2)cc1 | 0.891µM* | -0.7% | -3.2% | .
CCOc1ccc2nc(SCc3ccccc3C#N)sc2c1 | 7.94µM* | ? | -15.6% | 10.4%
O=C(NCC1(c2ccccc2)CCCC1)c1ccccc1Br | -13.8% | 10µM* | 0.0% | 14.2%
Cc1[nH]n(-c2ccccc2)c(=O)c1/C=N/N1C(=O)c2cccc3cccc(c23)C1=O | 0.0% | 12.6µM* | ? | 5.9%
Cc1nc(/C(N)=N/OC(=O)c2ccccc2Cl)c(C(F)(F)F)o1 | 11.2µM* | ? | 1.4% | -3.6%
COc1ccc(Cl)cc1NC(=O)C(C)N(C)Cc1ccc(C(F)(F)F)cc1 (centres undefined) | -39.3% | 8.91µM* | 63.2% | 8.9%
SMILES | BRCA1 expr act | GLP-1R inv ag | HEK293 tox | GLP-1R agonist
CCCCNC(=O)c1nc(C2CCNCC2)oc1-c1ccccc1 | . | ? | -9.3% | .
Cc1cc(C(=O)CN2C(=O)NC3(CCCCC3C)C2=O)c(C)n1Cc1cccs1 (centres undefined) | 4.47µM* | ? | -0.7% | 0.8%
COc1ccc2oc(C(=O)OCC(=O)N(C)Cc3ccccc3)c(C)c2c1 | -6.1% | ? | 17.8% | 7.3%
COc1ccc(CC(=O)N2CCC(Nc3nc4ccccc4n3Cc3ccc(F)cc3)CC2)cc1 | -31.2% | 8.91µM* | -17.4% | -7.5%
COc1cccc(/C=N/NC(=O)c2cccc(N3CCCC3=O)c2)c1 | 8.91µM* | 3.8% | -2.9% | 5.0%
COc1ccc(CCn2c(N)cc(=O)[nH]c2=S)cc1OC | -1.5% | 203.8% | -2.5% | 10µM*
CCN(C(=O)c1coc(=O)c2ccccc12)c1ccccc1C | 2.5% | -7.5% | -7.2% | 0.5%
c1ccc(-c2ccc(-c3csnn3)cc2)cc1 | 7.94µM* | 12.6% | 10.7% | -8.1%
COc1ccc2[nH]cc(CCNC(=O)c3cnn(-c4ccc(C)cc4)c3C3CCN(C(=O)OC(C)(C)C)CC3)c2c1 | . | -20.1% | -4.4% | .
C(=C\c1ccnc2ccccc12)/c1ccc2c(c1)OCO2 | 23.6% | . | . | .
CN(C)CCCNC(=O)c1cc(C(=O)c2cccc(Cl)c2Cl)c[nH]1 | -29.8% | ? | -22.7% | 6.4%
CC(C)(C)c1ccc(OCCNCc2ccccc2)cc1 | -31.0% | ? | ? | 19.5%
COc1ccc2oc(C(=O)N(C)CCOc3ccccc3)c(C)c2c1 | 11.2µM* | ? | 14.5% | 4.4%
CN(C)CCC(=O)c1cccc(Br)c1 | -23.5% | -6.9% | 0.0% | -4.7%
COc1cc(NC(=O)[C@@H](NC(=O)N2CCn3c2nc2ccccc23)C(C)C)cc(OC)c1 | -22.2% | 10µM* | ? | 6.1%
Cc1cc(=O)n(C(C)C(=O)NCc2ccccc2Cl)c2c1c(C)nn2-c1ccccc1 (centres undefined) | . | 11.7% | 28.0% | .
O=S(=O)(Nc1ccccc1)c1ccc(-c2csnn2)cc1 | -10.1% | -25.0% | ? | 4.0%
O=c1c2cnn(-c3ccc(Cl)cc3)c2ncn1Cc1ccc(Cl)cc1Cl | . | 6.8% | 5.0% | .
C/C(=N\NC(=O)c1c(Cl)cnn1C)c1ccc(NC(=O)c2ccc(Br)o2)cc1 | 10µM* | -27.1% | -31.6% | 5.0%
Cc1[nH]n(-c2ccccc2)c(=O)c1/C=N/N1CCOCC1 | 4.4% | 15.2% | 2.3% | 6.1%
CC(=O)c1cccc(-n2c(=O)c3c4c(sc3n(CC(=O)c3ccc(Cl)cc3)c2=O)CN(C(C)=O)CC4)c1 | -15.8% | -7.4% | 3.4% | -0.5%
COc1ccccc1/C=C/c1ccnc2ccccc12 | 0.0% | . | . | .
COc1ccc(N=C(c2ccccc2)c2c(C)[nH]n(-c3ccccc3)c2=O)c(OC)c1 | -36.3% | 7.94µM* | 9.6% | 10.2%
CC(C)(C)c1ccc(C(=O)NC(=S)N2CCOCC2)cc1 | 10µM* | -17.4% | ? | 8.3%
O=C(NCCc1c[nH]c2ccccc12)Nc1cccc2ccccc12 | -57.5% | ? | 7.3% | 3.8%
COc1cc2c(N3CCN(C(=O)Nc4ccc(OC(C)C)cc4)CC3)ncnc2cc1OCCCN1CCCCC1 | . | . | . | 15.0%
Cc1cccc(Cn2c(-c3cccc(Br)c3)nc3ccccc32)c1 | . | 10µM* | 7.8% | .
